Measured values taken from PubChem BioAssay AID624086 (Broad Institute, 2012).
The source made the active and inactive calls.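 Rule for the calls: active = fitted half-maximal effect concentration at or below the top concentration tested; inactive = the rest.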

Experiment: TCF/LEF reporter activation, dose response, orthogonal assay for GSK3b inhibitor project, cell-based, HEK293T, firefly luciferase, dry powder (AID 624086)
Details: 24 h; series mostly up to 26 µM

outcome, inactive:
CC1(C)CC(=O)C2=C(C1)Nc1n[nH]c(C(F)(F)F)c1C2c1cc(F)ccc1F (stereo not given), Cc1[nH]nc2nc3c(c(-c4cccs4)c12)C(=O)CC(C)(C)C3, Cc1[nH]nc2nc3c(c(-c4ccccc4)c12)C(=O)CC(C)(C)C3, COc1ccccc1C1C2=C(CC(C)(C)CC2=O)Nc2n[nH]c(C(C)C)c21 (stereo not given), Cc1[nH]nc2c1C(c1ccc(Cl)cc1)C1=C(CC(C)(C)CC1=O)N2 (stereo not given), Cc1[nH]nc2c1[C@H](c1ccccc1C(F)(F)F)C1=C(CC(C)(C)CC1=O)N2, CC(C)COc1ccc(-c2nn(-c3ccccc3)cc2/C=N/O)cc1, Cc1[nH]nc2c1C(c1ccc3c(c1)OCO3)C1=C(CC(C)(C)CC1=O)N2 (stereo not given), Cc1[nH]nc2c1C(c1ccccn1)C1=C(CC(C)(C)CC1=O)N2 (stereo not given), COc1cccc(-c2nn(-c3ccccc3)cc2/C=N/O)c1, COc1ccccc1C1C2=C(CCCC2=O)Nc2n[nH]c(C)c21 (stereo not given), Cc1[nH]nc2c1C(c1ccn[nH]1)C1=C(CC(C)(C)CC1=O)N2 (stereo not given), COc1ccccc1/C=C1\C(=O)CC(C)(C)CC1=Nc1cc(C(F)(F)F)[nH]n1, COc1ccccc1C1C2=C(CCC(C)(C)C2=O)Nc2n[nH]c(C)c21 (stereo not given), CNC(=O)c1cn(-c2ccccc2)nc1-c1ccc(OC)cc1
